Shown is part of a subset that was picked to be rich in hits.
DUX4 inh: blocks DUX4-driven transcriptional activation | 293T-iDUX4 ZSCAN4-Gaussia luciferase reporter, 24 h; stronger effect = lower value | activity change, negative = inhibition, % (test concentration not listed) | 37,000 tested, 0.8% active | AID 1224904;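 active means mean inhibition of at least 10% in the main channel, exceeding the control channel by a set limit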;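 further: 0% = median of neutral control wells and -100% = median of positive control wells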
* hit, by the source's call; ! = repeats disagree.

SMILES	DUX4 inh
C[C@H](NC(=O)[C@H]1[C@H](CO)[C@H]2Cn3c(ccc(C4=CCCCC4)c3=O)[C@H]2N1C)c1ccccc1	2
CO[C@@H]1CN(C)C(=O)c2ccc(NS(=O)(=O)c3ccccc3)cc2OC[C@@H](C)N(C(=O)NC(C)C)C[C@@H]1C	5
CCCNC(=O)C[C@H]1CC[C@H]2[C@@H](COc3ccc(NC(=O)CC)cc3C(=O)N2C)O1	1
C[C@@H]1CN([C@@H](C)CO)C(=O)c2c(c3ccccc3n2C)-c2ccccc2CO[C@@H]1CN(C)C	-7
C[C@H](CO)N1C[C@H](C)[C@@H](CN(C)Cc2ccncc2)OCc2ccccc2-c2c(n(C)c3ccccc23)C1=O	11
O=C(NCC1CCCCC1)[C@H]1[C@H](CO)[C@H]2Cn3c(cccc3=O)[C@@H]1N2C(=O)c1ccncc1	2
Cc1cccc(S(=O)(=O)N2C[C@@H]3N[C@H](C2)C3c2ccc(-c3cncnc3)cc2)c1 (some centres undefined)	-4
O=C(Nc1ccccc1F)N1CCCCN2[C@H](C1)[C@H](c1ccc(/C=C/c3ccccc3)cc1)[C@@H]2CO	3
CO[C@H](CN(C)C(=O)c1cnccn1)[C@@H](C)CN([C@@H](C)CO)S(=O)(=O)c1ccc(F)cc1	1
CO[C@H]1CN(C)C(=O)c2cc(NC(=O)C3CCCCC3)ccc2OC[C@@H](C)N(C)C[C@@H]1C	-6
C[C@H]1CC=CC[C@@H](c2ccc(F)cc2)NC(=O)[C@H](Cc2ccccc2)N(C)C(=O)c2ccccc2O1 (mixture of isomers)	-1
CC(=O)N(C)C[C@@H]1OCc2ccccc2-c2c(n(C)c3ccccc23)C(=O)N([C@@H](C)CO)C[C@H]1C	17
COc1ccc(-c2ccc([C@H]3[C@@H](C#N)N(C(=O)c4cccnc4)[C@@H]3CO)cc2)cc1	5
COc1cccc(S(=O)(=O)N2[C@@H]3CNC[C@H]2C3c2ccc(-c3ccccc3C)cc2)c1 (some centres undefined)	16
O=C(Nc1ccccc1)N1C[C@@H]2N[C@H](C1)C2c1ccc(-c2cccnc2)cc1 (some centres undefined)	-52*
COc1ccccc1-c1ccc(C2[C@H]3CNC[C@@H]2N3Cc2ccc(F)cc2)cc1 (some centres undefined)	17
CC(C)CC#Cc1ccc2c(c1)O[C@@H](CN(C)C(=O)c1ccccc1F)[C@@H](C)CN([C@@H](C)CO)S2(=O)=O	1
CN1CCN(C(=O)[C@H]2[C@H](CO)[C@H]3Cn4c(ccc(/C=C/c5ccccc5)c4=O)[C@H]3N2CC2CC2)CC1	2
COc1ccc(S(=O)(=O)N2[C@@H]3CNC[C@H]2C3c2ccc(-c3cccc(OC)c3)cc2)cc1 (some centres undefined)	10
COc1ccccc1-c1ccc(C2[C@@H]3CN(Cc4cccc(F)c4)C[C@H]2N3)cc1 (some centres undefined)	-48*
C[C@H](CO)N1C[C@H](C)[C@@H](CN(C)C)OCc2ccccc2-c2c(n(C)c3ccccc23)C1=O	3
CN(C)C(=O)c1cccc(-c2ccc(C3[C@H]4CNC[C@@H]3N4Cc3ccc4c(c3)OCO4)cc2)c1 (some centres undefined)	8
COc1ccc(C#Cc2ccc([C@H]3[C@@H](CO)N4CCCCN(C)C[C@@H]34)cc2)cc1	-1
N#Cc1cccc(-c2ccc(C3[C@@H]4CN(Cc5ccccc5)C[C@H]3N4)cc2)c1 (some centres undefined)	-27*
CC[C@H]1C/C=C\C[C@@H](C(C)C)NC(=O)CCC(=O)N1	-8
SMILES	DUX4 inh
COc1ccc(C#Cc2ccc([C@@H]3[C@@H](CO)N4CCCCN(Cc5ccncc5)C[C@H]34)cc2)cc1	-26*
COc1ccccc1NC(=O)N[C@@H]1CC[C@@H](CCNS(=O)(=O)c2ccc(Cl)cc2)O[C@H]1CO	1
CN1c2ccc(C#Cc3ccccc3F)cc2[C@H]2[C@H](CCN2C(=O)c2cnccn2)[C@H]1CO	-29*
O=C(Cc1ccccc1)N1CC(=O)N2[C@@H](CO)[C@@H](c3ccc(C#CCc4ccccc4)cc3)[C@@H]2C1	1
CCCC(=O)N1CCC2(CC1)CN(Cc1ccc(Cl)cc1)[C@H](CO)c1[nH]c3cc(OC)ccc3c12	-63*
CS(=O)(=O)N1CCCCN2[C@H](CO)[C@@H](c3ccc(-c4cccc(C#N)c4)cc3)[C@H]2C1	3
Cc1ccccc1-c1ccc([C@H]2[C@H]3CN(S(C)(=O)=O)CCCCN3[C@H]2CO)cc1	-6
OC[C@H]1[C@H](c2ccc(C#Cc3cccnc3)cc2)[C@@H]2CN(Cc3ccccc3F)CCCCN12	-38*
C[C@@H]1CN([C@@H](C)CO)C(=O)c2c(c3ccccc3n2C)-c2ccccc2CO[C@H]1CN(C)C(=O)Nc1ccc(F)cc1	10

Assay outcomes: PubChem, Broad Institute
